Assay results: PubChem BioAssay
The source made the active and inactive calls.

What was measured:
[1] = compound effects on lung adenocarcinoma cell viability – A549, calcein-AM fluorescence, 48 h, basal, profiling panel (AID 1162); conditions: higher = more signal
[2] = compound effects on differentiated 3T3-L1 adipocyte viability – cell-based, 3T3-L1 adipocytes, calcein-AM fluorescence, 48 h, basal, profiling panel (AID 1163); conditions: 3T3-L1 adipocytes viability, higher = more signal
[3] = compound effects on hepatocellular carcinoma cell viability – HepG2, calcein-AM fluorescence, 48 h, basal, profiling panel (AID 1164); conditions: higher = more signal
[4] = compound effects on multiple myeloma cell viability – MM1S, calcein-AM fluorescence, 48 h, basal, profiling panel (AID 1165); conditions: higher = more signal
[5] = calcein-AM signal in unstimulated myeloma cells – cell-based, calcein-AM fluorescence, 48 h, PK04 Diversity Set, profiling panel (AID 1166); conditions: RPMI8226 myeloma viability, higher = more signal;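 also: cells grown under basal conditions without added stimulus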
[6] = JC-1 mitochondrial signal, unstimulated HepG2 cells – cell-based, JC-1 fluorescence, 24 h, 100 nL compound, profiling panel (AID 1167); conditions: HepG2 mitochondrial potential, higher = more signal
[7] = JC-1 mitochondrial signal, unstimulated adipocytes – cell-based, JC-1 fluorescence, 3T3-L1 adipocytes, 24 h, 100 nL compound, profiling panel (AID 1168); conditions: JC-1 mitochondrial fluorescence, higher = more signal, called active from +8 up or from −8 down
[8] = JC-1 mitochondrial signal, unstimulated myeloma cells – cell-based, JC-1 fluorescence, RPMI8226, 24 h, 100 nL compound, profiling panel (AID 1169); conditions: JC-1 mitochondrial potential fluorescence, higher = more signal
[9] = JC-1 mitochondrial signal, unstimulated MM1S myeloma – cell-based, JC-1 fluorescence, 24 h, 100 nL compound, profiling panel (AID 1170); conditions: MM1S mitochondrial potential, higher = more signal
[10] = resazurin metabolic signal in A549 cells – cell-based, resazurin fluorescence, 24 h, PK04 Diversity Set, profiling panel (AID 1171); conditions: A549 viability, higher = more signal, called active from +8 up or from −8 down
Also: test concentration not given here.

Row | SMILES | z-score [1] | z-score [2] | z-score [3] | z-score [4] | z-score [5] | z-score [6] | z-score [7] | z-score [8] | z-score [9] | z-score [10]
1 | NCCCCCCNC(=O)[C@H]1C[C@H]2C(=O)N[C@@H](Cc3ccccc3)C(=O)N2[C@H]1c1ccc(O)cc1 | 0.0513 | 0.565 | -0.623 | 0.675 | 0.337 | -0.424 | 0.0433 (inactive) | -1 | -0.119 | 1.18 (inactive)
2 | COc1ccc(C(O)C2C=CC3C(=O)N(C)C(=O)C3N2N2CCCCC2)cc1 (stereo not given) | -0.972 | 0.0526 | 0.133 | -0.207 | -0.0882 | -0.49 | 0.0216 (inactive) | -0.176 | 0.188 | 0.014 (inactive)
3 | NC(=O)N1C(=O)C2C(C1=O)C1C=C(CCCO)C2C(c2cccs2)N1Cc1cc2c(cc1Br)OCO2 (stereo not given) | 0.89 | 1.46 | 0.78 | 0.0067 | 0.695 | 1.01 | 0.111 (inactive) | -0.11 | -0.214 | 0.514 (inactive)
4 | C[C@@H]1ON(c2ccc(C(=O)OC(C)(C)C)cc2)[C@H](c2ccc(Br)cc2)[C@H]1C(=O)N1C(=O)OC[C@H]1Cc1ccccc1 | 0.136 | 0.393 | 0.889 | -0.486 | -0.403 | 0.401 | -0.728 (inactive) | -1.1 | 0.24 | 1.23 (inactive)
5 | CN(C)CCCN1C(=O)[C@@]2(c3ccc([N+](=O)[O-])cc3)CC(=O)N(CC34CC5CC(CC(C5)C3)C4)[C@@H]2c2ccc(CO)cc21 | 2.86 | 0.338 | 0.28 | -0.18 | 0.621 | 0.474 | 1.38 (inactive) | -0.0069 | 0.41 | -0.928 (inactive)
6 | CCCc1cccc(=O)o1 | -0.996 | 0.369 | -0.133 | 0.25 | -0.316 | -0.147 | 0.72 (inactive) | -0.417 | -0.773 | 0.366 (inactive)
7 | CCCC=C(CCC)[C@@H](NP(=O)(c1ccccc1)c1ccccc1)c1ccc(C(F)(F)F)cc1 | -0.779 | -0.531 | -0.365 | 0.463 | 0.218 | -0.497 | -1.53 (inactive) | 0.72 | -0.379 | 0.472 (inactive)
8 | CN(C)CCCCNC(=O)[C@H]1C[C@H]2C(=O)N[C@@H](CCCCN(C)C)C(=O)N2[C@H]1c1cccc(OCCO)c1 | -0.317 | 0.0593 | -0.269 | -0.0355 | 0.495 | 0.13 | 0.429 (inactive) | 0.426 | 0.23 | 0.471 (inactive)
9 | CCOC(=O)C[C@H]1[C@H](OC(=O)Cc2ccc3c(c2)OCO3)[C@@H](NC(=O)C2CCCCC2)c2cc(OCCCO)ccc2N1C(=O)c1ccc2ccccc2n1 | 0.177 | 1.72 | 0.726 | 0.435 | -1.18 | -2.42 | 0.436 (inactive) | 0.602 | -0.703 | 0.125 (inactive)
10 | C=C(COC)/C(=C/C[C@@H](OC(=O)c1ccncc1)c1ccc(CO)o1)c1cnc2ccccc2c1 | -0.308 | 0.513 | -0.607 | -0.164 | 0.575 | -0.65 | 0.654 (inactive) | 0.0268 | -0.151 | 0.331 (inactive)
11 | COCCCNC(=O)[C@]1(CCC(=O)OC(C)(C)C)N=C(c2ccc(OCCCO)cc2)O[C@@H]1c1ccccc1 | 0.369 | -0.342 | -0.797 | 0.326 | -0.0674 | -0.145 | 0.0968 (inactive) | 0.86 | -0.705 | 0.119 (inactive)
12 | CC(C)C(=C=CC[C@H](O)c1ccc(OCCO)cc1)C[C@H](O)c1cc(Cl)cc(Cl)c1O | 0.648 | 0.831 | -0.627 | -3.41 | -3.74 | -1.77 | -0.132 (inactive) | -0.124 | -0.66 | 0.885 (inactive)
13 | O=C(CS)NCCCCCCNC(=O)[C@@H]1C[C@@H]2C(=O)N3CCC[C@H]3C(=O)N2[C@@H]1c1cccc(OCCO)c1 | 2.14 | 0.426 | 1.02 | 0.0848 | 0.449 | -0.151 | 0.193 (inactive) | 0.0158 | 0.111 | -0.659 (inactive)
14 | CC(C)C(O)C1C=CC2C(=O)N(C)C(=O)C2N1N(c1ccccc1)c1ccccc1 (stereo not given) | -0.659 | -1.24 | 0.689 | 0.0007 | 0.0729 | -0.0204 | -0.291 (inactive) | -0.286 | -0.387 | -0.391 (inactive)
15 | C=C(C(=O)CC[C@H](OC(C)=O)c1cccc(OCCO)c1)C(C)C | -0.271 | 0.8 | -0.979 | -0.624 | -0.814 | -1.1 | 0.113 (inactive) | -0.427 | 0.89 | -0.62 (inactive)
16 | C=CCOC(=O)[C@H]1[C@@H]2C(=O)O[C@@H](c3ccccc3)[C@@H](c3ccccc3)N2[C@@H](c2ccc(OCCOC(=O)[C@H]3C[C@H]4C(=O)N[C@@H](Cc5ccccc5)C(=O)N4[C@H]3c3ccc(O)cc3)cc2)[C@]12C(=O)Nc1ccc(I)cc12 | -0.7 | 0.664 | 1.16 | 0.0161 | -0.321 | 0.408 | -0.118 (inactive) | -0.59 | -1.04 | -0.0968 (inactive)

Row | SMILES | z-score [1] | z-score [2] | z-score [3] | z-score [4] | z-score [5] | z-score [6] | z-score [7] | z-score [8] | z-score [9] | z-score [10]
17 | O=C(O)[C@]1(Cc2ccccc2)N=C(c2ccc(OCCCO)cc2)O[C@@H]1c1ccccc1 | 1.07 | -1.44 | 0.493 | 0.427 | 0.261 | -0.121 | 0.766 (inactive) | -0.833 | -0.38 | 0.455 (inactive)
18 | C[C@H]1C2=C3C(CC[C@H]4C(OCc5ccc(F)cc5C(F)(F)F)OC[C@](C)([C@@H]34)N(C(=O)OC(C)(C)C)C2)C(CO)C1CO (stereo not given in full) | -1.49 | -0.723 | -0.907 | -3.22 | -4.68 | -0.987 | -1.13 (inactive) | -0.522 | 0.0495 | -0.629 (inactive)
19 | O=C(N1CCCCC1)[C@@]1(Cc2ccccc2)COC(c2ccc(OCCCO)cc2)=N1 | -1.14 | 0.675 | -0.159 | -3.14 | -1.77 | -2.33 | 0.987 (inactive) | -1.08 | -0.923 | 1.68 (inactive)
20 | CCCCN1CC=CC23O[C@@H]4C=CCOC(=O)[C@@H]4[C@H]2C(=O)N(CCCO)[C@@H]3C1=O (stereo not given in full) | -0.117 | 1.11 | -0.49 | 0.799 | -0.304 | -1.11 | 0.111 (inactive) | -0.702 | 0.797 | -1.28 (inactive)
21 | COCCOC(=O)N1C(=O)[C@@]2(c3cc(C#CC4(O)CCCCCC4)ccc31)[C@H](C(N)=O)[C@H]1C(=O)O[C@H](c3ccccc3)[C@H](c3ccccc3)N1[C@@H]2c1ccc(O)cc1 | 1.47 | 0.521 | 0.412 | -2.88 | -3.95 | -0.0298 | -0.62 (inactive) | -0.522 | -1.25 | 0.394 (inactive)
22 | O=C1c2ccccc2[C@](Cc2ccccc2I)(C(=O)NCc2ccccc2)[C@H](c2ccc(CO)cc2)N1C1CCCCC1 | -0.475 | 1.03 | -0.36 | -2.3 | -1.99 | 1.36 | -0.424 (inactive) | 0.173 | 0.551 | 0.623 (inactive)
23 | [N-]=[N+]=Nc1ccccc1[C@@H]1OC(c2ccc(OCCCO)cc2)=N[C@]1(CCS(=O)(=O)c1ccccc1)C(=O)NCCN1CCOCC1 | 0.652 | 1.37 | -0.229 | 0.351 | -1.58 | 0.0652 | -0.783 (inactive) | -0.465 | -1.2 | 0.465 (inactive)
24 | C=C(/C(=C/C[C@@H](OC(=O)c1ccncc1)c1ccc(OCCO)cc1)c1cc(C(=O)OC)ccc1OC)C(C)C | -0.738 | 0.61 | 0.391 | -0.166 | 0.687 | 2.81 | 0.436 (inactive) | -0.177 | -0.744 | 1.4 (inactive)
25 | C=C1C2CC3C(=C4C(CO[C@@H]4[C@H]4CCCN4S(=O)(=O)c4ccccc4[N+](=O)[O-])C4C(=O)N(C)C(=O)C34)CC2C(=O)N1C (stereo not given in full) | -0.704 | 0.332 | -0.0708 | -3.31 | -1.28 | -1.83 | -0.543 (inactive) | 0.485 | -0.347 | -0.123 (inactive)
26 | C=C(COC)/C(=C/C[C@@H](OC(=O)c1ccncc1)c1cccc(OCCO)c1)c1cnc2ccccc2c1 | 0.0954 | 0.542 | -1.03 | -2.17 | -0.307 | 0.862 | -1.76 (inactive) | 0.187 | 0.276 | -0.634 (inactive)
27 | CC[C@H]1C2=C3C(CC[C@H]4C(OCc5ccc(F)cc5C(F)(F)F)OC[C@](C)([C@@H]34)N(C(=O)OC(C)(C)C)C2)C2COC(=O)OCC21 (stereo not given in full) | -0.195 | -0.412 | 0.478 | -2.9 | -4.68 | -0.492 | -1.41 (inactive) | -0.0899 | -1.45 | -0.186 (inactive)
28 | COc1c(C)cc(-c2cc3c(c(Cc4ccccc4)n2)[Si](C(C)C)(C(C)C)OC3)cc1C | -0.983 | -1.44 | 0.269 | -0.418 | -0.0095 | -1 | -0.737 (inactive) | 0.0185 | -0.00287 | -0.124 (inactive)
29 | CN(C)CCCNC(=O)[C@@H]1c2ccccc2C(=O)N(Cc2ccc(OC(F)(F)F)cc2)[C@H]1c1ccc(CO)cc1 | 1.71 | 1.91 | -0.0979 | 0.584 | -2.39 | 3.72 | -0.463 (inactive) | -0.114 | -1.13 | 0.989 (inactive)
30 | C=C(/C(=C/C[C@@H](OC(=O)c1ccncc1)c1ccccc1OCCO)c1cc(C(=O)OC)ccc1OC)C(C)C | 1.36 | 0.38 | 0.92 | -3.25 | -2.11 | 2.74 | -0.158 (inactive) | 0.00511 | -1.71 | -0.108 (inactive)
31 | COc1ccc([Si](C)(C)[C@@H]2[C@@H](CCn3cc([C@H](O)c4ccccc4)nn3)O[C@]3(C(=O)N(Cc4ccc(N5CCOC5=O)cc4)c4ccccc43)[C@H]2C)cc1 | -0.0046 | 0.417 | 0.215 | -1.06 | -1.3 | 1.67 | 0.00306 (inactive) | 0.417 | -0.657 | 0.595 (inactive)
